KB-3-1 tox: kills parental KB-3-1 adenocarcinoma cells; Potency, µM (highest dose often 46.1 µM), most hits filed as cytotoxic; 400,000 compounds, 1.4% hits; KB-3-1 viability, CellTiter-Glo ATP luminescence, 72 h; AID 1347075; also: % is scaled to controls: 0 for no effect and ±100 for the full control effect; nearly all actives have a fitted effect of over 60% in size
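Using CellTiter-Glo luminescence, growth of non-resistant KB-3-1 adenocarcinoma cells is assessed 72 h after pin-tool compound addition at 37 °C. Normalized responses across the concentration series yield fitted curves.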
ATXN viability: viability counter-screen for ATXN expression inhibitors. S2 cells (HEK-293 line with an ATXN2-luciferase reporter) viability, CellTiter-Fluor protease fluorescence, 24 h. Potency, µM (titrated, usually from 56.7 µM), actives largely listed as cytotoxic. 400,000 compounds, 0.49% hits. AID 651635; also: nearly all actives have a fitted effect of over 40% in size
KB-V1 MDR tox: KB-V1 MDR subline cytotoxicity; 400,000 compounds, 3.4% hits; Potency, µM (series often up to 46.1 µM), usual class: cytotoxic; AID 1347076; KB-V1 MDR cells viability, CellTiter-Glo, 72 h; also: % is scaled to controls: 0 for no effect and ±100 for the full control effect; nearly all actives have a fitted effect of over 60% in size
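In this primary screen, KB-V1 cells overexpressing P-gp are incubated with library compounds (lowest to highest concentration) for 72 h at 37 degrees C before a luminescent ATP viability read.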
ATXN2 expr inh: reduces ATXN2 reporter expression in HEK-293 cells. 360,000 compounds, 0.72% hits. HEK-293 ATXN2-luciferase reporter, luminescence, 24 h. Potency, µM (doses to about 57 µM), without a hit: at the top dose activity change, negative = inhibition, most hits filed as inhibitors; also: % is scaled to controls: 0 for no effect and ±100 for the full control effect; nearly all actives have a fitted effect of over 55% in size
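qHTS (up to 57 uM final) was run with 24 h compound exposure of reporter cells at 37 °C. Each well was multiplexed: SteadyGlo luminescence measured ATXN2-luciferase expression after a fluorogenic Gly-Phe-AFC viability readout (25 uM final).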
TGFb inhibitor: TGF-b pathway inhibition; 410,000 compounds, 1.2% hits; Potency, µM (titrated, usually from 46.1 µM), inactives show top-dose activity, negative = inhibition, usual class: inhibitors; AID 588855; HepG2 CAGA-GFP TGF-b/SMAD3 reporter, GFP fluorescence, 18 h; TGF-beta stimulated, 500 pg/mL final; also: % is scaled to controls: 0 for no effect and ±100 for the full control effect; nearly all actives have a fitted effect of over 65% in size
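Per well, imaged GFP fluorescence of HEPG2 CAGA-GFP cells gives the signal; cells get compound, then TGF-beta (500 pg/mL final), 18 h at 37 degrees C; %Activity versus -TGF-beta and +DMSO controls.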
HepG2 viability: HepG2 cytotoxicity, counter-screen for TGF-b inhibitors; HepG2 CAGA-GFP viability, ATP luminescence, 18 h; Potency, µM (doses to about 46.1 µM), inactives show top-dose activity change, negative = cytotoxicity, most hits filed as cytotoxic; 410,000 compounds, 0.76% hits
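CellTiter-Glo luminescence gave cytotoxicity after 18 hours at 37 degrees C. The cells were HepG2 CAGA-GFP in 1% FBS DMEM, stimulated with 500 pg/mL TGF-beta after compound addition. %Activity was normalised to no-cell wells (complete cell-killing) and DMSO (no toxicity), and curves were fitted and classified.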
Active calls of the source: *; ! = repeats disagree. Most compounds without a hit are left out; they make up all but 5.9% or so of the library. Calls follow the shape of the dose curve; as a rule, active = well fitted curve in the direction sought with a large enough effect; inconclusive = small, poorly fitted or top-dose-only effect, or another doubt; inactive = no such curve, though single readings can be large; an effect the other way counts as inactive or inconclusive. Potency is read from the fitted curve at half-maximal effect.

What do the screens show for `CN(C)S(=O)(=O)N1CCC(Oc2ccc(C(=O)N3CCCCCC3)cc2)CC1`?
KB-3-1 tox: inactive; ATXN viability: inactive; KB-V1 MDR tox: inconclusive; TGFb inhibitor: -15%; HepG2 viability: -9%

Results for CCCCN(CCCNc1ncnc2nc[nH]c12)c1ccccc1 ?
KB-3-1 tox: inactive; ATXN viability: inconclusive; KB-V1 MDR tox: inconclusive; ATXN2 expr inh: inconclusive; TGFb inhibitor: inconclusive; HepG2 viability: 3.2µM*

What do the screens show for `C(=Cc1c[nH]c2ccccc12)c1nccc2ccccc12`?
KB-3-1 tox: inconclusive; ATXN viability: inactive; KB-V1 MDR tox: inconclusive; ATXN2 expr inh: inconclusive; TGFb inhibitor: 28%; HepG2 viability: 2%

Results for CCNc1ccc(S(=O)(=O)NCCN(C)C)cc1[N+](=O)[O-] ?
KB-3-1 tox: inactive; ATXN viability: inactive; KB-V1 MDR tox: inactive; TGFb inhibitor: 1%; HepG2 viability: -107%

What do the screens show for `O=C1c2ccccc2C(=O)c2c1cccc2N1CCCC1`?
KB-3-1 tox: inactive; ATXN viability: inconclusive; KB-V1 MDR tox: 15µM*; ATXN2 expr inh: 10%; TGFb inhibitor: inconclusive; HepG2 viability: -59%

What do the screens show for `CCCCNC(=O)c1ccc2nc(-c3cccs3)c(-c3cccs3)nc2c1`?
KB-3-1 tox: inactive; KB-V1 MDR tox: inactive; TGFb inhibitor: -7%; HepG2 viability: -24%

What do the screens show for `COc1cc(NC(=O)c2sc3nc(C)nc(N4CCOCC4)c3c2C)cc(OC)c1OC`?
KB-3-1 tox: inactive; ATXN viability: inactive; KB-V1 MDR tox: 23µM*; ATXN2 expr inh: -1%; TGFb inhibitor: -5%; HepG2 viability: -12%

What do the screens show for `C=C(C)COc1ccc(-c2n[nH]c(C)c2-c2ccc(Br)cc2)c(O)c1`?
KB-3-1 tox: inconclusive; KB-V1 MDR tox: inconclusive; ATXN2 expr inh: -23%; TGFb inhibitor: 13µM*; HepG2 viability: 14µM*

What do the screens show for `COc1ccc(-n2c(Cn3nnc4ccccc43)nnc2SCC(=O)O)cc1`?
KB-3-1 tox: inactive; ATXN viability: inactive; KB-V1 MDR tox: inactive; ATXN2 expr inh: 37%; TGFb inhibitor: -4%; HepG2 viability: 13%

What do the screens show for `CCOc1cc2c3c(c1)C1(Nc4ccccc4S1)C(=O)N3C(C)(C)CC2C` (stereo not given)?
KB-3-1 tox: inactive; ATXN viability: inactive; KB-V1 MDR tox: inactive; ATXN2 expr inh: -12%; TGFb inhibitor: 13µM*; HepG2 viability: -35%

Results for COC(=O)c1cccc(NC(=O)Nc2ccc(Cl)c(Cl)c2)c1 ?
KB-3-1 tox: inactive; ATXN viability: inactive; KB-V1 MDR tox: 15µM*; ATXN2 expr inh: inconclusive; TGFb inhibitor: inconclusive; HepG2 viability: 11µM*

How did COc1ccccc1NC(=S)NCc1ccc2c(c1)cc(C)n2C do in these assays?
KB-3-1 tox: inactive; ATXN viability: inactive; KB-V1 MDR tox: inactive; ATXN2 expr inh: 3%; TGFb inhibitor: inconclusive; HepG2 viability: -30%

How did CC(=O)Nc1ccc(C(=O)Nc2ccc(-c3nc4ccccc4[nH]3)cc2)cc1 do in these assays?
KB-3-1 tox: inactive; KB-V1 MDR tox: inconclusive

How did COc1cc(/C=C/c2nc3ccccc3c(=O)[nH]2)ccc1OC(F)F do in these assays?
KB-3-1 tox: inactive; ATXN viability: inactive; KB-V1 MDR tox: inactive; ATXN2 expr inh: 11%; TGFb inhibitor: 3%; HepG2 viability: 1%

Results for N#C/C(=C(/O)CCl)c1nc2ccccc2[nH]1 ?
KB-3-1 tox: inconclusive; ATXN viability: inconclusive; KB-V1 MDR tox: 23µM*; ATXN2 expr inh: inconclusive; TGFb inhibitor: 10µM*; HepG2 viability: -31%

How did CC(C)CCn1c(N)c(S(=O)(=O)c2cccs2)c2nc3ccccc3nc21 do in these assays?
KB-3-1 tox: inactive; ATXN viability: inconclusive; KB-V1 MDR tox: 21µM*; ATXN2 expr inh: 18µM*; TGFb inhibitor: 16µM*; HepG2 viability: -34%

Results for CCSC(=O)N1CCN(/[N+]([O-])=N/Oc2ccc([N+](=O)[O-])cc2[N+](=O)[O-])CC1 ?
TGFb inhibitor: inconclusive; HepG2 viability: -108%

Results for O=C(Nc1ccc(C(F)(F)F)cc1)N1CCC(N2CCCCC2)CC1 ?
HepG2 viability: -18%

What do the screens show for `CC1(C)O[C@@H]2C[C@H]3[C@@H]4CCC5=CC(=O)C=C[C@]5(C)[C@@H]4[C@@H](O)C[C@]3(C)[C@]2(C(=O)CO)O1`?
ATXN viability: inactive; ATXN2 expr inh: -2%

How did CCOC(=O)C1CCCN(C(=O)c2cnn(-c3ncc4c(n3)-c3ccccc3CC4)c2C)C1 (stereo not given) do in these assays?
ATXN viability: inactive

How did CCn1c(SCC(=O)NCCc2ccccc2)nnc1-c1cccs1 do in these assays?
KB-3-1 tox: inactive; ATXN viability: inactive; KB-V1 MDR tox: 21µM*; ATXN2 expr inh: 2%; TGFb inhibitor: 2%; HepG2 viability: -14%

What do the screens show for `CCOCC(=O)NC1CCc2cc(OC(=O)COCC)c(OC)c(OC)c2-c2ccc(SC)c(=O)cc21` (stereo not given)?
KB-3-1 tox: 0.0092µM*; ATXN viability: inconclusive; KB-V1 MDR tox: 16µM*; ATXN2 expr inh: -12%; TGFb inhibitor: inconclusive; HepG2 viability: 5%

Results for CCOC(=O)c1c(N2C(=O)C=CC2=O)sc(C)c1C ?
KB-3-1 tox: inactive; ATXN viability: inconclusive; KB-V1 MDR tox: inactive; ATXN2 expr inh: inconclusive; TGFb inhibitor: 16µM*; HepG2 viability: -92%

What do the screens show for `CC1CCCCN1C(=O)c1ccc(OC2CCN(S(=O)(=O)N(C)C)CC2)cc1` (stereo not given)?
KB-3-1 tox: inactive; ATXN viability: inactive; KB-V1 MDR tox: 23µM*; ATXN2 expr inh: 23%; TGFb inhibitor: -22%; HepG2 viability: -23%

How did COc1ccc(C(=O)Nc2cccc(-c3nnc(-c4ccco4)o3)c2)cc1 do in these assays?
KB-3-1 tox: inconclusive; ATXN viability: inconclusive; KB-V1 MDR tox: 13µM*; ATXN2 expr inh: 3%; TGFb inhibitor: inconclusive; HepG2 viability: -7%

Screens as filed in PubChem BioAssay.
